# According to PubChem BioAssay:
# For part of these data: Measured potencies and affinities stand elsewhere. Active and inactive are the calls of the source. Unless noted, no rule for the calls is given here.
# Tests used:
# [1] = antimalarial activity against Dd2 strain (AID 2302;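 active = growth inhibition above 50% at the single 2 µM test dose, taken to imply half-maximal potency below 2 µM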;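 also: 0% = DMSO untreated growth and 100% = chloroquine plus artemisinin killed control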); settings: P. falciparum Dd2 in RBCs, LDH growth readout, 72 h; at 2 µM; hits give high values
# [2] = human hepatoma cell viability loss – ATP luminescence, cytotoxicity control for P. falciparum antimalarial project, primary screen (AID 2303;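 active = inhibition above 50%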;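 also: 0% = DMSO wells and 100% = digitonin-killed cells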); settings: HepG2 viability, 24-48 h, at 10 µM, hits give high values
# [3] = biological target: L-lactate dehydrogenase (Plasmodium falciparum (isolate CDC / Honduras)) (UniProt Q27743); assay: PfLDH activity inhibition – cell lysate, 3D7 strain, counter-screen for P. falciparum growth inhibition project (AID 2304);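 also: 0% = vehicle and 100% = reference inhibitor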; settings: P. falciparum 3D7 crude extract, LDH APAD/NBT absorbance; at 2 µM; hits give high values
# [4] = inhibition of 3D7 malaria parasite growth – strain 3D7 (AID 2306);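 also: 0% = DMSO wells and 100% = chloroquine plus artemisinin control wells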; settings: P. falciparum 3D7 erythrocytic growth, LDH absorbance, 72 h; at 2 µM; hits give high values
# [5] = biological target: Calcium-dependent protein kinase 1 (Plasmodium falciparum (isolate 3D7)) (UniProt P62344); assay: PfCDPK1 kinase inhibitors, biochemical, TCAMS library (AID 1159585; cut-off not given, nearly all actives have IC50 up to about 0.98 µM;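 also: inhibitors leave more ATP so luminescence rises with inhibition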); settings: recombinant PfCDPK1, Kinase-Glo ATP depletion luminescence
# [6] = biological target: Plasmodium falciparum protein kinase 6 (PK6, PF3D7_1337100) (UniProt Q8IDW1); assay: PfPK6 kinase inhibitors, biochemical, TCAMS library (AID 1159586); settings: recombinant PfPK6, Kinase-Glo ATP depletion luminescence
# [7] = biological target: Protein kinase 7 (PK7), Plasmodium falciparum 3D7 (PF3D7_0213400) (UniProt Q7YTF7); assay: inhibition of Plasmodium PK7 catalytic activity – biochemical, TCAMS antimalarial set, Kinase-Glo luminescence (AID 1159587); settings: recombinant PfPK7, Kinase-Glo ATP depletion luminescence
# [8] = biological target: Calcium-dependent protein kinase 4 (Plasmodium falciparum (isolate 3D7)) (UniProt Q8IBS5); assay: PfCDPK4 kinase inhibitors, biochemical, TCAMS library (AID 1159588; cut-off not given, nearly all actives have IC50 up to about 0.91 µM); settings: recombinant PfCDPK4, Kinase-Glo ATP depletion luminescence
# Calcium-dependent protein kinase 4 (Plasmodium falciparum (isolate 3D7)), sequence (Q8IBS5 whole entry, looked up): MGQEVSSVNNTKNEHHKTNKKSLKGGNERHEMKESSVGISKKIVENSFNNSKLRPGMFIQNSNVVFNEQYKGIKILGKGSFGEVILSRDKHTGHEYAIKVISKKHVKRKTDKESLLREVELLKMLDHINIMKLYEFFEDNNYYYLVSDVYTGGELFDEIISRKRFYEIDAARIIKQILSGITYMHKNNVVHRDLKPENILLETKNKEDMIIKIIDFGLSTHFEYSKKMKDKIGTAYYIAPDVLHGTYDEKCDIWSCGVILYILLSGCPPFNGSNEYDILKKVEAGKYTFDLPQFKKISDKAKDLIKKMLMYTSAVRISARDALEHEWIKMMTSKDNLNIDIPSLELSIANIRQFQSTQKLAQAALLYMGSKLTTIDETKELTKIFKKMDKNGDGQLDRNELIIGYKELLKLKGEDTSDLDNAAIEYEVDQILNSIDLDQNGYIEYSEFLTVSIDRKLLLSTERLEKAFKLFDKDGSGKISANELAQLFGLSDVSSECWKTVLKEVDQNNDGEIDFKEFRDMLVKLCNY
# Plasmodium falciparum protein kinase 6 (PK6, PF3D7_1337100), sequence (Q8IDW1 1-305): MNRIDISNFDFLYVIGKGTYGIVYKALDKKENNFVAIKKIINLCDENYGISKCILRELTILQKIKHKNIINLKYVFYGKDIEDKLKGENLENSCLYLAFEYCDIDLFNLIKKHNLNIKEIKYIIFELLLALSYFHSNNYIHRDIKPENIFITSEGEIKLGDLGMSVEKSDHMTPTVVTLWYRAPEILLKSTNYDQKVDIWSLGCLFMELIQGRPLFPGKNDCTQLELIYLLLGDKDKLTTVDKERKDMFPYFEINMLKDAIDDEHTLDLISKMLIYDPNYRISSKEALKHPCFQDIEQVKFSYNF
# L-lactate dehydrogenase (Plasmodium falciparum (isolate CDC / Honduras)), sequence (Q27743 whole entry, looked up): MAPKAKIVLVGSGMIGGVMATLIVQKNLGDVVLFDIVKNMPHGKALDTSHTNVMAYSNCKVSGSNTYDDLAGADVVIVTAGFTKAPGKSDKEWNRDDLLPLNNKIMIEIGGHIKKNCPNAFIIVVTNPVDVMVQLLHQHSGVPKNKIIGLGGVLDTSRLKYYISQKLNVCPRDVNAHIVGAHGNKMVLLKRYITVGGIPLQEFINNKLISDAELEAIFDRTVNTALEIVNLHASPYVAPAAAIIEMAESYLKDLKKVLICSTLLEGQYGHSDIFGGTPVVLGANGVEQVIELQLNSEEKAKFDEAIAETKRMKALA
# Protein kinase 7 (PK7), Plasmodium falciparum 3D7 (PF3D7_0213400), sequence (Q7YTF7 1-343): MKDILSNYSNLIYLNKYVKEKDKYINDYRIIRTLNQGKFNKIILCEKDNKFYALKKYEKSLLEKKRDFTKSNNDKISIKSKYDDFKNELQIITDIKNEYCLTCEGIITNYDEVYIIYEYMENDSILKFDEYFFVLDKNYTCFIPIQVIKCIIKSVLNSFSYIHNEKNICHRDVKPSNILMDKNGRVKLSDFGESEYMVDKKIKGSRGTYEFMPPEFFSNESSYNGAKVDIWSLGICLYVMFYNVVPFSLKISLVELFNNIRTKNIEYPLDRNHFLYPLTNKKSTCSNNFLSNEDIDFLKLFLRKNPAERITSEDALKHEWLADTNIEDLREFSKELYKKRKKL
# Calcium-dependent protein kinase 1 (Plasmodium falciparum (isolate 3D7)), sequence (P62344 whole entry, looked up): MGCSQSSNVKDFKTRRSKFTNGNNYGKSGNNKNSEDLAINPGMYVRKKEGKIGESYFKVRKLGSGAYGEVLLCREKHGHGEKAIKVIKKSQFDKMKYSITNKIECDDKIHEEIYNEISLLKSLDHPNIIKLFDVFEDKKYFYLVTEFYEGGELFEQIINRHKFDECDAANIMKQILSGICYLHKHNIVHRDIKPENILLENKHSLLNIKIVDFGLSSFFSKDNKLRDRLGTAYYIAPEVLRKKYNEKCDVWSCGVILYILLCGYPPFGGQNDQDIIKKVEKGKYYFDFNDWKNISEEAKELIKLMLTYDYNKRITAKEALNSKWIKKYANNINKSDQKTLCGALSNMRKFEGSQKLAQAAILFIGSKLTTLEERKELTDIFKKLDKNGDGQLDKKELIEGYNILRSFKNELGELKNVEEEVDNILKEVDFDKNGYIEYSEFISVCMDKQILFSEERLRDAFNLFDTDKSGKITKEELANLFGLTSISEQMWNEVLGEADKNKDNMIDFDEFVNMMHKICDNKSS
SMILES,growth inhibition [1],inhibition [2],inhibition [3],growth inhibition [4],outcome [5],outcome [6],outcome [7],outcome [8]
O=C(CC1NC(=O)c2ccccc21)Nc1ccc(-c2ccc(-c3nc4ccc(C(F)(F)F)cc4[nH]3)cc2)cc1 (configuration not stated),70% (active),39% (inactive),-2% (inactive),87% (active),inactive,inactive,inactive,inactive
O=C(CSc1nccn1C1CCCC1)Nc1cc(C(F)(F)F)ccc1Cl,94% (active),-4% (inactive),-2% (inactive),96% (active),inactive,inactive,inactive,inactive
CC(C)CCCC(C)(C)NC[C@@H](O)[C@H](Cc1ccccc1)NC(=O)c1cc(NC(C)C)cc(N2CCCCS2(=O)=O)c1F,99% (active),11% (inactive),-3% (inactive),98% (active),inactive,inactive,inactive,inactive
O=C(Nc1ccc(-c2ccccc2)s1)N[C@H]1CCN(Cc2ccc(OCCCN3CCCCC3)cc2)C1,40% (inactive),5% (inactive),-6% (inactive),102% (active),inactive,inactive,inactive,inactive
CC(=O)N(C)c1cccc(C(=O)Nc2cccc(-c3cccc(-c4nc5c(C)cccc5[nH]4)c3)c2)c1,41% (inactive),15% (inactive),-9% (inactive),89% (active),inactive,inactive,inactive,inactive
COc1ccc(CCN2CCC(Nc3nc4ccccc4n3CCc3ccc(OC)cc3)CC2)cc1,88% (active),34% (inactive),-1% (inactive),101% (active),inactive,inactive,inactive,inactive
NCC1CCCN1Cc1cccc(-c2ccc(-c3nc4ccc(C(F)(F)F)cc4[nH]3)cc2)c1 (configuration not stated),95% (active),20% (inactive),0% (inactive),100% (active),inactive,inactive,inactive,inactive
N#Cc1ccc2[nH]cc(C(=O)CCCCCN(Cc3ccccc3)Cc3ccccc3)c2c1,97% (active),10% (inactive),2% (inactive),93% (active),inactive,inactive,inactive,inactive
CC(=O)Nc1cccc(C(=O)Nc2cccc(-c3csc(-c4nc5ccccc5[nH]4)c3)c2)c1,97% (active),39% (inactive),1% (inactive),96% (active),inactive,inactive,inactive,inactive
O=C(NCCCCN1CCC(c2c[nH]c3ccccc23)CC1)c1ccc(-c2ccc(C(F)(F)F)cc2)cc1,22% (inactive),34% (inactive),-1% (inactive),98% (active),inactive,inactive,inactive,inactive
CC(C)(C)c1cc(CN2CCN(Cc3ccccc3)CC2)cc(C(C)(C)C)c1O,0% (inactive),9% (inactive),0% (inactive),97% (active),inactive,inactive,inactive,inactive
CCCCN(Cc1cnccc1-c1ccc(Br)cc1)c1ccc(C(O)(C(F)(F)F)C(F)(F)F)cc1,45% (inactive),10% (inactive),6% (inactive),87% (active),inactive,inactive,inactive,inactive
COc1ccc(CN(C)CCCOc2ccc(NC(=O)c3cccc4c(=O)c5cccc(F)c5[nH]c34)cc2)cc1OC,96% (active),6% (inactive),-3% (inactive),100% (active),inactive,inactive,inactive,inactive
CCOc1ccc(C(=O)Nc2cc(Cl)ccc2O)cc1Cl,84% (active),11% (inactive),0% (inactive),83% (active),inactive,inactive,inactive,inactive
COc1ccc2nccc([C@@H](O)CN3CCC(NCc4cc5cccc(OC)c5o4)CC3)c2c1,81% (active),10% (inactive),-8% (inactive),99% (active),inactive,inactive,inactive,inactive
O=C(/C=C/c1ccc(Cl)c(Cl)c1)NCCCCCN1CCC(CCNC(=O)c2snnc2-c2ccccc2)CC1,1% (inactive),54% (active),-2% (inactive),89% (active),inactive,inactive,inactive,inactive
Cc1cccc2[nH]c(-c3cccc(-c4cccc(NC(=O)c5cncn5C)c4)c3)nc12,91% (active),-1% (inactive),0% (inactive),103% (active),inactive,inactive,inactive,inactive
CNCc1cccc2[nH]c(-c3csc(Cc4cc(Cl)ccc4OCC(C)C)n3)nc12,33% (inactive),9% (inactive),-4% (inactive),100% (active),inactive,inactive,inactive,inactive
Cc1nc(Nc2ccc(F)cc2)nc(N2CCc3ccccc3C2C)c1CO (configuration not stated),95% (active),-9% (inactive),-4% (inactive),101% (active),inactive,inactive,inactive,inactive
COc1ccc2nccc([C@H](O)CN3CCC(NCc4nc5c(F)cccc5[nH]4)CC3)c2c1,0% (inactive),0% (inactive),-1% (inactive),98% (active),inactive,inactive,inactive,inactive

SMILES,growth inhibition [1],inhibition [2],inhibition [3],growth inhibition [4],outcome [5],outcome [6],outcome [7],outcome [8]
CC(=O)Nc1ccc(OCCN(Cc2ccccc2C(F)(F)F)c2ccc(C#N)c(C(F)(F)F)c2)c(Cl)c1,78% (active),-6% (inactive),-3% (inactive),98% (active),inactive,inactive,inactive,inactive
COc1ccc(NC(=O)c2ccc(-c3nc(-c4ccc(Cl)cc4)cs3)cc2)cc1N1CCN(C)CC1,34% (inactive),30% (inactive),0% (inactive),91% (active),inactive,inactive,inactive,inactive
CN(C)CCCc1cc(NC(=O)Nc2cccc(Cl)c2Cl)ccc1I,45% (inactive),12% (inactive),1% (inactive),102% (active),inactive,inactive,inactive,inactive
O=C(Nc1cc(C(F)(F)F)cc(C(F)(F)F)c1)N1CCC(CCN2CCC(c3c[nH]c4ccccc34)CC2)CC1,16% (inactive),17% (inactive),6% (inactive),91% (active),inactive,inactive,inactive,inactive
COc1cccc2cc(C(=O)N[C@@H](CC(C)C)C(=O)N[C@H](/C=N/N3CCOC3=O)Cc3ccccc3)oc12,70% (active),6% (inactive),-1% (inactive),96% (active),inactive,inactive,inactive,inactive
CC(C)c1ccc(CN2CCC(NC(=O)c3ccc(-c4cccc(F)c4)s3)CC2)cc1,12% (inactive),47% (inactive),3% (inactive),83% (active),inactive,inactive,inactive,inactive
c1cc(-c2ccc(CNCCc3ccncc3)cc2)cc(-c2nc3ccccc3[nH]2)c1,99% (active),41% (inactive),-8% (inactive),101% (active),inactive,inactive,inactive,inactive
Cc1ccc(/C=C/C(=O)NCCCCCN2CCCN(C(=O)Nc3ccc(Cl)c(Cl)c3)CC2)cc1,1% (inactive),24% (inactive),2% (inactive),95% (active),inactive,inactive,inactive,inactive
COc1ccc(CNC(=O)Nc2cc3cc(-c4ccc(CN(C)C)cc4)ccc3n3c(C)nnc23)cc1,80% (active),99% (active),-4% (inactive),93% (active),inactive,inactive,inactive,inactive
COc1cccc(NC(=O)c2cc(Br)cc(N3CCN(c4ccncc4)CC3)c2)c1,79% (active),30% (inactive),0% (inactive),100% (active),inactive,inactive,inactive,inactive
COc1cc(Nc2nccc(N3CCC(NC(=O)c4cccc(NC(C)=O)c4)C3)n2)cc(OC)c1OC (configuration not stated),68% (active),9% (inactive),-6% (inactive),98% (active),inactive,inactive,inactive,inactive
Cc1nc2ccc(NC(=O)Nc3ccnc4ccc(C(F)(F)F)cc34)cc2o1,24% (inactive),20% (inactive),-7% (inactive),89% (active),inactive,inactive,inactive,inactive
CC(=O)Oc1c(C2C=CCCC2)c(OC(C)=O)c2ccccc2c1OC(C)=O (configuration not stated),79% (active),10% (inactive),7% (inactive),95% (active),inactive,inactive,inactive,inactive
Cc1c(C)n(C2CCCC2)c2ncnc(OC3CCN(CC(=O)NCC4CC4)CC3)c12,89% (active),20% (inactive),1% (inactive),89% (active),inactive,inactive,inactive,inactive
O=C(Nc1ccc2c(c1)OCO2)NC1CCN(c2ccnc(Nc3ccc(F)cc3)n2)C1 (configuration not stated),89% (active),5% (inactive),3% (inactive),100% (active),inactive,inactive,inactive,inactive
CCCCCN1CCCC1CNS(=O)(=O)c1cccc(C(=O)Nc2cccc(C(F)(F)F)c2)c1 (configuration not stated),12% (inactive),15% (inactive),4% (inactive),96% (active),inactive,inactive,inactive,inactive
CC(C)c1cc(Oc2c(I)cc(CCNCc3ccccc3)cc2I)ccc1O,54% (active),42% (inactive),4% (inactive),95% (active),inactive,inactive,inactive,inactive
NC(=O)C1Cc2ccccc2CN1CC(=O)Nc1ccccc1Sc1ccccc1 (configuration not stated),99% (active),5% (inactive),3% (inactive),100% (active),inactive,inactive,inactive,inactive
O=S1C(Cl)=C(c2ccc(Cl)cc2)c2ccc(Cl)cc21 (configuration not stated),99% (active),33% (inactive),1% (inactive),91% (active),inactive,inactive,inactive,inactive
